# Only some compounds are listed: those with a hit (about 18% of all), similar ones and a draw of the others.
# DT40 TDP1 no CPT: qHTS for Inhibitors of human tyrosyl-DNA phosphodiesterase 1 (TDP1): qHTS in cells in absence of CPT; DT40 Tdp1-/- hTDP1 cells, no CPT, ATP luminescence, 48 h; Potency, µM (highest dose often 46.2 µM), inactives show at the top dose activity change, negative = growth inhibition, usual class: inhibitors; actives 15% (n = 420,000); AID 686978, 2013; also: potency is read from the fitted curve at half-maximal effect; % is scaled to controls: 0 for no effect and ±100 for the full control effect; nearly all actives have a fitted effect of over 55% in size
#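 No-CPT arm: Tdp1-/-;hTDP1 DT40 cells (400/well) plus compounds, incubated ≥48 hr at 37 °C. Readout CellTiter-Glo luminescence.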
# TDP1 cell CPT: DT40-hTDP1 cell growth loss with CPT | chicken DT40 Tdp1-/-;hTDP1 cells + 20 nM CPT, ATP luminescence, 48 h | Potency, µM (highest dose often 46.2 µM), inactives show at the highest dose activity change, negative = growth inhibition, most hits filed as inhibitors | actives 12% (n = 420,000) | AID 686979; also: potency is read from the fitted curve at half-maximal effect; % is scaled to controls: 0 for no effect and ±100 for the full control effect; nearly all actives have a fitted effect of over 55% in size
#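 Chicken DT40 Tdp1-/- cells complemented with human TDP1, 400 cells/well, exposed to compounds plus 20 nM camptothecin for at least 48 h at 37 C; viability read as ATP content by CellTiter-Glo luminescence.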
# IL-1B inflam inh: inflammasome signaling inhibition, IL-1 beta readout; THP-1 LPS/ATP IL-1B secretion, AlphaLISA, 16 h; hits give low values; activity change, % at 57.5 µM; actives 4.7% (n = 360,000); AID 743279; in the data active = activity change below about -50%; inconclusive = mostly about -30% to -49%; also: % is scaled to controls: 0 for no effect and ±100 for the full control effect
#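 THP-1 cells pretreated 1 hr with compounds (up to 57.5 uM final), then stimulated with LPS (250 ng/mL final) plus ATP (1.25 mM final); secreted IL-1B measured by AlphaLISA after 16 hr, decreased signal indicating inhibition.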
# HepG2 tox: kills HepG2 cells in TGF-b inhibitor counter-screen | Potency, µM (top dose mostly 46.1 µM), for inactives: at the highest dose activity change, negative = cytotoxicity, actives largely listed as cytotoxic | AID 588856 | HepG2 CAGA-GFP viability, ATP luminescence, 18 h | actives 0.76% (n = 410,000); also: potency is read from the fitted curve at half-maximal effect
#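 CellTiter-Glo luminescence gave cytotoxicity after 18 hours at 37 degrees C. The cells were HepG2 CAGA-GFP in 1% FBS DMEM, stimulated with 500 pg/mL TGF-beta after compound addition. %Activity was normalised to no-cell wells (complete cell-killing) and DMSO (no toxicity), and curves were fitted and classified.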
# TDP1 inh: blocks human tyrosyl-DNA phosphodiesterase 1; recombinant TDP1, AlphaScreen DNA substrate cleavage; Potency, µM (doses to about 130 µM), inactives show at the highest dose activity change, negative = inhibition, most hits filed as inhibitors; actives 0.28% (n = 350,000); AID 485290; also: potency is read from the fitted curve at half-maximal effect; % is scaled to controls: 0 for no effect and ±100 for the full control effect; nearly all actives have a fitted effect of over 40% in size
# Target sequence (Q9NUW8 whole entry, looked up): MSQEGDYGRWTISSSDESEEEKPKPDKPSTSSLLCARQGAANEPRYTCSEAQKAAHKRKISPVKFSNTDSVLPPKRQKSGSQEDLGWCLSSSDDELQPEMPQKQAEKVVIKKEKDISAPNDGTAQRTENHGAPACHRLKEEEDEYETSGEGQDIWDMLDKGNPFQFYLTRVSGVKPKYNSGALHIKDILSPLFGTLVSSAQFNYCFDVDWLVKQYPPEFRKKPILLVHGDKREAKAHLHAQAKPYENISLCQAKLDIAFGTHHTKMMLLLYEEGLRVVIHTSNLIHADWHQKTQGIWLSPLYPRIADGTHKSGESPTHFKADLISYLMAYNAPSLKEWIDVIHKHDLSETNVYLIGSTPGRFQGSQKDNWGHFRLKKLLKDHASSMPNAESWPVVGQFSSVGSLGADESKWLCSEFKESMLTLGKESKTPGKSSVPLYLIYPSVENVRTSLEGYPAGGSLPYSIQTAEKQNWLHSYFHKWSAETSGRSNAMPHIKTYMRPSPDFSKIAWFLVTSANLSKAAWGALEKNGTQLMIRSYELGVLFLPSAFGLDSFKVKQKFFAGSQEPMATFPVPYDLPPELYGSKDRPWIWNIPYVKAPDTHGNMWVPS
#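 Tdp1 1 nM final; 15 min RT w/ cpd; substrate 15 nM, 5 min; beads 10 ug/ml, 10 min; AlphaScreen read. Neg ctrl: no enzyme.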
# TGFb SMAD3 inh: inhibitors of TGF-b signaling. HepG2 CAGA-GFP TGF-b/SMAD3 reporter, GFP fluorescence, 18 h; TGF-beta stimulated, 500 pg/mL final. actives 1.2% (n = 410,000). Potency, µM (titrated, usually from 46.1 µM), for inactives: at the top dose activity, negative = inhibition, most hits filed as inhibitors; also: potency is read from the fitted curve at half-maximal effect; % is scaled to controls: 0 for no effect and ±100 for the full control effect; nearly all actives have a fitted effect of over 65% in size
#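 Cell-based qHTS in HEPG2 carrying a CAGA-GFP Smad reporter; compounds added before 500 pg/mL final TGF-beta, 18 h incubation at 37 degrees C, GFP fluorescence quantified per cell by imaging cytometry.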
# * = called active by the depositor; ? = inconclusive; . = no result given; ! = a repeat was not active; [ ] = another dose, or the depositor's remark. Unless noted, calls follow the shape of the dose curve; as a rule, active = well fitted curve in the direction sought with a large enough effect; inconclusive = small, poorly fitted or top-dose-only effect, or another doubt; inactive = no such curve, though single readings can be large; an effect the other way counts as inactive or inconclusive.
SMILES,DT40 TDP1 no CPT,TDP1 cell CPT,IL-1B inflam inh,HepG2 tox,TDP1 inh,TGFb SMAD3 inh
CCc1cc(C(=O)/C=C/c2cc3c(cc2C)OCCO3)c(O)cc1O,11µM*,13µM*,.,.,.,.
COc1ccccc1CNC(=O)CCCNC(=O)Cn1cnc2sc(C)c(C)c2c1=O,2%,11%,21,3%,3%,3%
CCOc1ccc(NC(=O)c2ccc(F)c(S(=O)(=O)N(CC)Cc3ccccc3)c2)cc1,21µM*,15µM*,.,-28%,8%,-2%
COc1ccc(Oc2ncc3nc(C)c(=O)n(Cc4ccc(F)cc4)c3n2)cc1,21µM*,?,.,.,.,.
O=C(CN1C(=O)CSc2cc(S(=O)(=O)N3CCCCCC3)ccc21)NCCc1ccccc1,?,?,-62*,0%,-3%,?
CCN1CCN(c2nc3ccccc3nc2C(C#N)S(=O)(=O)c2ccc(C)c(C)c2)CC1 (configuration not stated),-9%,-4%,7,21%,8%,16%
Cc1ccccc1NC(=O)COC(=O)c1ccc(S(C)(=O)=O)c([N+](=O)[O-])c1,4µM*,2.5µM*,-96*,10µM*!,0%,7.9µM*
CCn1c(=O)c(C(=O)CN(C)CC(=O)Nc2ccccc2Br)c(N)n(Cc2ccccc2)c1=O,18µM*,21µM*,4,-8%,-5%,?
CC(=O)Nc1cccc(-c2ccnc3c2CC(C)(C(=O)NCCc2ccccc2)O3)c1 (configuration not stated),4.6µM*,5.8µM*,104,0%,.,?
N=C(N)Sc1nc(N2CCCCC2)nc(N2CCCCC2)n1,13%,13%,14,8%,5%,-5%
COc1cccc(-c2cc(NC=O)c3ncc(-c4ccc(C(C)=O)cc4)n3c2)c1,2.3µM*,3.7µM*,0,2%,.,18µM*
CCOc1cc(/C=N\Nc2nc(Nc3ccccc3)nc(N3CCOCC3)n2)ccc1OC(=O)c1ccco1,8.2µM*,18µM*,-23,-36%,3%,5%
O=C(c1cn(Cc2ccccc2)nc1-c1cccnc1)N1CCN(Cc2c(F)cccc2Cl)CC1,29µM*,?,17,-17%,-9%,-1%
COc1ccc(Oc2cc(C)c3cccc(C)c3n2)cc1,?,-18%,-9,-12%,-14%,0%
C=C(C)COc1ccc(C2NC(=O)c3ccccc3O2)cc1OCC (configuration not stated),-7%,8%,2,5%,.,-12%
CC(=O)c1ccc(NC(=O)CSc2cn(CC(=O)N3CCCCC3)c3ccccc23)cc1,21µM*,?,.,-6%,8%,0%
CC(C)C[C@H](NC(=O)[C@H](CCc1ccccc1)NC(=O)CN1CCOCC1)C(=O)N[C@@H](Cc1ccccc1)C(=O)N[C@@H](CC(C)C)C(=O)[C@@]1(C)CO1,0.0042µM*,0.0067µM*,.,.,.,.
Cc1ccc(S(=O)(=O)N2CCCCC2C(=O)Nc2nncs2)cc1 (configuration not stated),-3%,8%,0,22%,-3%,-8%
NNc1nc2sc3c(c2c(=O)n1Cc1ccccc1)CCC3,-11%,-17%,-5,1%,.,31%
O=c1[nH]c2ccc(NCc3ccc(-c4cccc(Cl)c4)o3)cc2[nH]1,18µM*,29µM*,.,-28%,-6%,16%
Cc1ccc(OCCCNCCO)c(Br)c1,4.6µM*,4.6µM*,-60*,-17%,0%,-24%
CCCCCC(O)(c1ccc(OC)cc1)C(CN1CCOCC1)c1ccccc1 (configuration not stated),10µM*,16µM*,-30,-20%,.,13µM*
CNC(=O)/C(=C\c1cccc(Oc2ccccc2)c1)NC(=O)c1ccccc1,-23%,3%,?,-21%,0%,10%
O=C(NC(Cc1c[nH]c2ccccc12)C(=O)O)c1cccc(S(=O)(=O)N2CCCCC2)c1 (configuration not stated),2%,2%,14,-3%,.,-2%
O=C(CCCCl)OCc1cn(-c2ccc(Cl)cc2)nn1,-6%,12%,24,5%,0%,-33%
SMILES,DT40 TDP1 no CPT,TDP1 cell CPT,IL-1B inflam inh,HepG2 tox,TDP1 inh,TGFb SMAD3 inh
Cc1cccc(C(=O)N2CCc3cc(CNS(=O)(=O)c4ccc(Cl)s4)ccc32)c1,23µM*,23µM*,.,-18%,3%,1%
CCOC(=O)c1c(NC(=O)C(C)N2CCN(S(=O)(=O)c3cccs3)CC2)sc2c1CCC(C)C2 (configuration not stated),5.8µM*,8.2µM*,2,0%,-3%,-12%
CN(CCn1ccnc1)Cc1cn(-c2ccccc2)nc1-c1ccc2c(c1)OCO2,-14%,-15%,4,-30%,10%,-2%
Cc1ccc(C)c(OCCC(=O)N2CCN(S(=O)(=O)c3cc(C)ccc3C)CC2)c1,?,?,-4,-7%,.,-13%
COc1ccc(-c2csc(N(CCCN(C)C)C(=O)c3ccc(Br)cc3)n2)cc1,21µM*,21µM*,-76*,-53%,.,?
CCN(Cc1ccccc1)S(=O)(=O)c1ccc(F)c(C(=O)Nc2cc(C)ccc2OC)c1,?,26µM*,.,-6%,-5%,-3%
Cc1ccc2c(=O)c(C(=O)c3ccc(F)cc3)cn(CC(=O)Nc3ccc4c(c3)OCCO4)c2n1,-20%,-26%,.,-13%,1%,-7%
CCCCC(=O)NC(c1ccc([N+](=O)[O-])cc1)c1c(O)ccc2ccccc12 (configuration not stated),21µM*,16µM*,-60*,-48%,11%,?
CCc1ccccc1NC(=O)CNC(=O)c1cc(C2CC2)nc2c1cnn2C(C)C,?,?,-15,-9%,-1%,-5%
CC(C)CCN1C(Nc2ccccc2)=NC[C@@H]1CC(C)C,?,15µM*,-7,-18%,.,-17%
Cc1ccc(NC(=O)Cn2cc(S(=O)(=O)N3CCN(c4ccccc4F)CC3)c3ccccc3c2=O)cc1F,-29%,-20%,.,-4%,2%,-13%
Cc1ccc(NC(=O)CSCc2cnn(-c3ccccc3)c2-n2cccc2)c(Cl)c1,?,?,.,-27%,9%,?
Cc1ccc(Cl)cc1NC(=O)C1CCCN1S(=O)(=O)c1ccc(-c2ccc(=O)[nH]n2)s1 (configuration not stated),15µM*,-25%,-77*,-14%,9%,-17%
c1ccc(C(c2ccccc2)N2CCCC3(CCNCC3)C2)cc1,6.5µM*,9.2µM*,.,.,.,.
CC(=O)Nc1ccc(S(=O)(=O)N(CCCN2CCOCC2)Cc2cccs2)cc1,-4%,-3%,1,-5%,0%,-17%
CN(CC(=O)Nc1ccc(Cl)cc1)C(=O)Cn1[nH]c(=O)c2ccccc2c1=O,15%,2%,26,4%,.,0%
CC(=O)c1cccc(N(C(=O)CNC(=O)c2ccco2)C(C(=O)NCC2CCCO2)c2ccccc2)c1 (configuration not stated),1%,4%,9,10%,8%,3%

# Source: PubChem (National Center for Advancing Translational Sciences (NCATS))
